Measured values reported in article PMC5540273 (PLoS ONE, 2017).

Tested on: T1, LKB1
T1 construct: gene STK11
Settings: concentration: 1 μM, replicates: in singlicate; n = 1
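Further: KINOMEscan kinase panel screen.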

Question: `CCn1c(-c2ccoc2)nc2cnccc21` [SB-733887] was tested. Which “%Inh” value did it give?
Answer: 0%

Question: How did the “%Inh” value turn out when `Nc1nc(-c2ccccc2F)c(-c2ccnc3ccccc23)s1` [GW560459] was run?
Answer: 0%

Question: Which “%Inh” value does the source give for `COc1cc(Nc2ccnc3ccc(C(F)(F)F)cc23)cc(OC)c1OC` [GW577382] here?
Answer: 0%

Question: Which “%Inh” value does the source give for `COC(=O)c1c(-c2ccccc2)c2cc(Br)ccc2c(=O)n1Cc1ccc(S(C)(=O)=O)cc1` here?
Answer: 0%

Question: `O=C(Nc1n[nH]c2nc(-c3ccccc3)c(Cl)cc12)C1CC1` [SB-734909] was tested. Which “%Inh” value did it give?
Answer: 37%

Question: How did the “%Inh” value turn out when `Nc1nc(N)c2nc(-c3ccccc3)[nH]c2n1` [SKF-12778] was run?
Answer: 0%

Question: `Cc1c(Cn2c(C)nn3c(=O)cc(N4CCO[C@H](C)C4)nc23)cccc1C(F)(F)F` [GSK2373690] was tested. Which “%Inh” value did it give?
Answer: 0%

Question: With `COc1cccc(C2=C(Nc3cccc(C(=O)O)c3)C(=O)NC2=O)c1` [SB-390770] as the molecule, how does the “%Inh” value read?
Answer: 0%

Question: With `CCCNC(=O)Nc1ccc(Oc2ncnc3ccn(C)c23)cc1` as the molecule, how does the “%Inh” value read?
Answer: 9%

Question: Which “%Inh” value does the source give for `Cc1ccc(-c2ccc3c(ccc4sc5c(c43)NC[C@@H](C)N=C5N(C)C)n2)cn1` here?
Answer: 0%

Question: `CN1C(=O)C(Nc2cc(Cl)c(O)c(Cl)c2)=C(c2ccc(Cl)cc2)C1=O` [SB-404321] was tested. Which “%Inh” value did it give?
Answer: 32%

Question: How did the “%Inh” value turn out when `COc1cc(Nc2nccc(N3CCC(NC(=O)C4COc5ccccc5O4)C3)n2)cc(OC)c1OC` (stereo not shown) [GSK1379761] was run?
Answer: 27%

Question: `COc1ccc(-c2coc3ccc(-c4nnc(SCc5cccc(C#N)c5)o4)cc23)cc1` was tested. Which “%Inh” value did it give?
Answer: 0%

Question: Which “%Inh” value does the source give for `COc1cc(Nc2nccc(N3CCC(NC(=O)C(C)c4ccc(Cl)cc4)C3)n2)cc(OC)c1OC` (stereo not shown) [GSK1379757] here?
Answer: 7%

Question: `COC(=O)c1c(-c2ccccc2)c2cc(Br)ccc2c(=O)n1Cc1ccc(NC(=O)CCC(=O)O)cc1` was tested. Which “%Inh” value did it give?
Answer: 6%

Question: `COc1cccc(-n2cnc3c(N)ncnc32)c1` [SKF-97416] was tested. Which “%Inh” value did it give?
Answer: 60%

Question: For `O=C(NCc1cccs1)c1cc(C(=O)c2c(Cl)cccc2Cl)c[nH]1` [GW823670], which “%Inh” value is on record?
Answer: 49%

Question: With `C[C@@H]1CC[C@H](C(=O)NC2CCCCC2)CN1c1cc(-c2ccc3c(N)n[nH]c3c2)nc(N)n1` [GSK2291363] as the molecule, how does the “%Inh” value read?
Answer: 23%

Question: `Cc1nnc(-c2ccc3ncn(-c4ccc(S(C)=O)cc4)c3c2)o1` (stereo not shown) was tested. Which “%Inh” value did it give?
Answer: 9%

Question: Which “%Inh” value does the source give for `O=C1NC(=O)C(c2ccccc2)=C1Nc1cccc(O)c1` [SB-390534] here?
Answer: 0%

Question: Which “%Inh” value does the source give for `COc1ccc(-c2cc3c(C)nc(N)nc3n([C@H]3CC[C@H](OCCO)CC3)c2=O)cn1` here?
Answer: 40%

Question: With `Cc1nnc(-c2ccc(C)c(-c3ccc(C(=O)O)cc3)c2)o1` [GW608005] as the molecule, how does the “%Inh” value read?
Answer: 5%

Question: How did the “%Inh” value turn out when `Cc1cccc(-c2cc(-c3c[nH]nc3-c3ccccn3)ccn2)c1` [GW679395] was run?
Answer: 0%

Question: Which “%Inh” value does the source give for `Nc1ncnc2c1ncn2-c1ccc(Cl)cc1` [AH2635] here?
Answer: 10%

Question: How did the “%Inh” value turn out when `Cl.NS(=O)(=O)c1cccc(Nc2cc(-c3ccc(F)cc3)n[nH]2)c1` [GW824645] was run?
Answer: 25%

Question: For `Fc1cccc(CSc2nnc(-c3ccc4c(c3)CCO4)o2)c1`, which “%Inh” value is on record?
Answer: 16%

Question: With `CCC(=O)c1c(-c2ccccc2)c2cc(Cl)ccc2c(=O)n1Cc1cc(S(C)(=O)=O)n(CC(N)=O)n1` as the molecule, how does the “%Inh” value read?
Answer: 37%

Question: With `FC(F)(F)c1ccc(-c2ncn(CCCN3CCOCC3)c2-c2ccncc2)cc1` [SB-217780] as the molecule, how does the “%Inh” value read?
Answer: 23%

Question: `Cc1ccc(Oc2ccc(Nc3ncnc4cc[nH]c34)cc2C)cn1` was tested. Which “%Inh” value did it give?
Answer: 11%

Question: `Cc1cccc(-c2nc(Nc3ccc4c(cnn4C)c3)c3ccccc3n2)n1` [GW876731] was tested. Which “%Inh” value did it give?
Answer: 48%

Question: `O=C(NCCNc1ccnc(Nc2ccc(F)cc2)n1)Nc1ccc2c(c1)OCO2` [GSK1379882] was tested. Which “%Inh” value did it give?
Answer: 25%

Question: With `Nc1ncnc2c1ncn2-c1cccc(F)c1` [SKF-97560] as the molecule, how does the “%Inh” value read?
Answer: 4%

Question: For `Cc1nc(N(C)[C@H]2CN(C(=O)CC#N)CC[C@H]2C)c2cc[nH]c2n1`, which “%Inh” value is on record?
Answer: 0%

Question: `CCC(=O)c1c(-c2ccccc2)c2cc(Cl)ccc2c(=O)n1Cc1ccc(C(=O)O)cc1` was tested. Which “%Inh” value did it give?
Answer: 1%

Question: `COc1cc2ncn(-c3cc(OCCCc4ccccc4)c(C(N)=O)s3)c2cc1OC` [GSK205189] was tested. Which “%Inh” value did it give?
Answer: 0%

Question: `CCCC(=O)Nc1n[nH]c2ncc(-c3cccc4ccccc34)cc12` [SB-642057] was tested. Which “%Inh” value did it give?
Answer: 0%

Question: Which “%Inh” value does the source give for `CN(C)c1cc(-c2ccc3c(N)n[nH]c3c2)nc(N)n1` [GSK2219329] here?
Answer: 0%
